# Giardia FBPA inh = blocks Giardia fructose-bisphosphate aldolase activity | purified Giardia FBPA | 0.71% of 290,000 active | Potency, µM (highest dose often 59.6 µM), for inactives: at the highest dose activity, negative = inhibition, usual class: inhibitors; note: potency is the fitted concentration of half-maximal effect; nearly all actives have a fitted effect of over 55% in size
# Target sequence (A8B2U2 whole entry, looked up): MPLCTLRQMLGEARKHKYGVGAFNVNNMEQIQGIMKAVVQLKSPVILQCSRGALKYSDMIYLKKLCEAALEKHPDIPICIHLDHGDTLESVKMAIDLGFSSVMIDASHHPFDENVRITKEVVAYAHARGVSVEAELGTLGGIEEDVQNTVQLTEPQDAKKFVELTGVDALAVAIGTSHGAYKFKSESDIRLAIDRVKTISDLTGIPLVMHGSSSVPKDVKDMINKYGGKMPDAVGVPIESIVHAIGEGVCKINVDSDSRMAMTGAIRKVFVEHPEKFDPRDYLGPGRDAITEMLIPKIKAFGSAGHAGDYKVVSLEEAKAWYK
#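 40 nM FBPA preincubated 10 min at RT with compound (up to 57.5 uM final), then substrate plus GAPDH/TPI/NAD/arsenate coupling and diaphorase/resazurin added. Fluorescence read after 20 min at RT, 525/598 nm.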
# FMDV antiviral = foot and mouth disease virus antiviral activity. FMDV antiviral cell-based qHTS. Potency, µM (titrated, usually from 57.9 µM), for inactives: at the top dose activity change, negative = inhibition, usual class: inhibitors. 1.2% of 410,000 active; calls by dose curve; tested in HEK293T cells; note: read-out not given here; potency is the fitted concentration of half-maximal effect; nearly all actives have a fitted effect of over 45% in size
# HCV inhibitor = blocks hepatitis C virus; Huh7.5.1 HCVcc-Cre infection, luciferase reporter, 44 h; Potency, µM (doses to about 41.8 µM), for inactives: at the highest dose activity change, negative = inhibition, usual class: inhibitors; 3.4% of 340,000 active; AID 651820; note: potency is the fitted concentration of half-maximal effect
#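 Seed cells (1,000/well) for 4 h; treat with compound and infect with HCVcc-Cre, moi about 0.5. Incubate 44 h, then detect luciferase activity.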
# HCMV antiviral = human cytomegalovirus inhibition | HFF cells, HCMV-luciferase reporter, 72 h; stronger effect = lower value | activity change, negative = inhibition, % at 57.5 µM | 4.5% of 410,000 active | AID 1259415; in the data active = activity change below about -60%; inconclusive = no clear call, values can overlap the other calls; inactive = above about -39%
#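 Two compound doses tested in HFFs infected with HCMV-luciferase, MOI 1 PFU/cell, 72 h at 37C. Lysate luminescence read with OneGlo; data normalized against buffer-only and 10uM Salinomycin inhibitor controls.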
# Marburg entry inh = Marburg virus entry inhibition; Marburg virus pseudotyped entry inhibition, cell reporter; Potency, µM (titrated, usually from 37.8 µM), for the others: at the top dose activity change, negative = inhibition, most hits filed as inhibitors; 1.8% of 300,000 active; AID 540276; calls by dose curve; tested in HEK293 cells; note: potency is the fitted concentration of half-maximal effect
# Lassa entry inh = blocks Lassa virus binding to or entry into cells. Lassa virus pseudotype entry inhibition, cell reporter. Potency, µM (series often up to 37.9 µM), without a hit: top-dose activity change, negative = inhibition, usual class: inhibitors. 1.2% of 300,000 active; calls by dose curve; tested in HEK293 cells; note: potency is the fitted concentration of half-maximal effect; nearly all actives have a fitted effect of over 50% in size
# Starred values were filed as active, the others as inactive; ? = inconclusive; . = not tested or not shown; + = active, no number; [ ] = another dose, or the depositor's remark. Sampled rows, rich in hits. Any-hit rate of the full collection: about 8.3%. Unless noted, calls come from the whole dose curve; as a rule, active = well fitted curve in the direction sought with a large enough effect; inconclusive = small, poorly fitted or top-dose-only effect, or another doubt; inactive = no such curve, though single readings can be large; an effect the other way counts as inactive or inconclusive. % is set by controls: 0 for no effect and ±100 for the full control effect.
SMILES,Giardia FBPA inh,FMDV antiviral,HCV inhibitor,HCMV antiviral,Marburg entry inh,Lassa entry inh
Cc1cc(NC(=O)c2ccccc2Cl)ccc1NC(=O)c1ccccc1Cl,14%,34%,?,93,.,.
C=CC[C@H](CC(=O)N(CCO)Cc1ccccc1)C(=O)NC[C@H](OC(=O)[C@@H](CC=C)Cc1ccc(F)cc1)c1ccccc1,.,35µM*,?,19,.,.
Cc1nn(C)c(Oc2ccc(Cl)cc2)c1C(=O)Nc1ccc(F)cc1F,1%,0%,10µM*,-60*,-20%,1%
CC12C(=O)N(c3ccc(C(=O)N4CCOCC4)cc3)C(=O)C1C1c3ccccc3C2c2ccccc21 (centres undefined),3%,.,6%,-101*,20%,12%
O=C(N/N=C/c1ccccc1OCc1ccccc1Cl)c1cccnc1,-7%,-17%,-8%,-21,?,?
Cc1cc(C)nc(N(C#N)CC(=O)c2ccccc2)n1,-3%,-17%,16µM*,-24,?,?
CC(=O)Nc1ccc(Nc2nc(C)c([N+](=O)[O-])c(N(C)c3ccccc3)n2)cc1,-9%,32µM*,18µM*,?,-16%,?
CCCCCCn1c(N2CCCC2)nc2c1c(=O)n(C)c(=O)n2C,2%,28µM*,?,-22,?,-19%
Cc1ccc(CN2[C@@H](CC3CCCCC3)COCCS2(=O)=O)cc1,11%,-23%,-4%,-70*,.,.
CC(C)n1cnc2c(NCc3ccccc3)cc(N[C@H](C)CO)cc21,.,8.9µM*,?,.,.,.
C=CCn1c(C)cc(C(=O)CSc2nc3ccccc3o2)c1C,-9%,-20%,22µM*,?,13µM*,-25%
CCCc1c(-c2cccc(F)c2)ncn1CCc1ccccc1OC,.,?,.,-74*,.,.
CCOc1ccccc1NC(=O)CSc1n[nH]c(=O)n1-c1ccccc1,.,-22%,?,19,.,.
O=C(O)C1=C(O)CCCC1,.,.,.,.,2%,.
COc1ccc(/C=C2\SC(=S)N(CCC(=O)N(CCO)c3ccccc3)C2=O)cc1OC,6%,-19%,14%,-60*,.,.
Cc1cc(C(=O)Nc2ccc(Cl)cc2)c(C)n1-c1ccccc1,?,?,-23%,-93*,1.1µM*,?
O=c1c2ccccc2nc2n1CCCCC2,6%,7%,5%,-24,16%,-10%
O=C(NCCc1ccccc1)C(=O)NCC(c1ccc2c(c1)OCO2)N1CCOCC1 (centres undefined),.,-15%,.,0,.,18%[46.1 µM]
FC(F)(F)c1ccc(/C=N/NC(=S)NC2CCCCC2)cc1,-1%,-14%,7%,0,-1%,-18%
CCOC(=O)c1ccc(NC(=O)CSc2c(C(C)C)cnc3c2c(=O)n(C)c(=O)n3C)cc1,.,-1%,.,19,.,-12%[46.1 µM]
COC(=O)[C@H](C)NC(=O)C/C=C\[C@@H](C)CO,0%[12.9 µM],.,.,.,.,.
CCN1CCN(S(=O)(=O)c2ccc(Cl)c(C(=O)N(CCc3ccccc3)Cc3ccccc3)c2)CC1,.,-23%,13µM*,-21,.,.
CCC(Cc1ccccc1)NC(=O)CN1C(=O)CSc2ncccc21 (centres undefined),2%,-17%,13µM*,-24,.,.
CCOc1ccc(CCNC(=O)c2ccc(OCc3c(C)noc3C)cc2)cc1OCC,.,?,?,-97*,?,?
CCC(NC(=O)Nc1nnc(C(F)(F)F)s1)(C(F)(F)F)C(F)(F)F,-11%,?,4.5µM*,-105*,2.5µM*,7.1µM*
SMILES,Giardia FBPA inh,FMDV antiviral,HCV inhibitor,HCMV antiviral,Marburg entry inh,Lassa entry inh
Cc1ccc2[nH]cc(/C=C/c3cc[n+](C)cc3)c2c1,-15%,-11%,?,-100*,5µM*,?
CCOc1ccc(C(=O)OCC(=O)Nc2cccc(S(=O)(=O)N3CCCC3)c2)cc1,.,-1%,?,14,-20%,?
Cc1ccccc1OCC(=O)Nc1ccc(N2CCN(C(=O)c3ccco3)CC2)cc1,-2%,28µM*,?,-73*,?,?
O=C(Nc1ccccc1N1CCN(C(=O)c2ccc(Cl)cc2)CC1)c1cccc([N+](=O)[O-])c1,.,-13%,?,-88*,?,2%[46.1 µM]
Cc1ccc(Cl)cc1N1CCN(C(=O)c2cc3ccc4cccnc4c3[nH]2)CC1,.,-11%,.,-70*,.,?
Cc1ccc(C(=O)NC2CCCCC2)cc1,.,.,6%,111,0%,4%
CCN(CC)S(=O)(=O)c1ccc(NC(=O)c2ccc3c(=O)n4c(nc3c2)CCCCC4)cc1,.,28µM*,.,-93*,?,?
C=CCn1c(SCC(=O)Nc2cccnc2Cl)nnc1-c1ccccc1F,0%,?,-6%,-65*,-7%,?
CN(C)c1ccc(-c2nccc(NCc3cccs3)n2)cc1,-24%,0%,.,.,.,.
CCOCC(=O)Nc1nnc(COC)s1,-6%,20%,24%,37,12%,-6%
C=C1C2=CC(=O)OC(c3ccoc3)[C@]2(C)CCC1[C@]1(C)C=CC(=O)C(C)(C)C1CC(=O)OC (some centres undefined),-12%,-19%,.,.,.,.
O=C(Nc1ccccc1[N+](=O)[O-])c1cncc(Br)c1,1%,5%,4%,-74*,10%,12%
O=C(c1cc(S(=O)(=O)N2CCCC2)c[nH]1)N1CCN(c2cccc(Cl)c2)CC1,.,21%,.,-102*,.,3%[46.1 µM]
CCOc1ccc(NC(=S)NC(=O)c2cncc(Br)c2)cc1,.,-9%,5%,-1,-2%[14.2 µM],-8%
O=C(c1ccccc1O)N1N=C(C(F)(F)F)CC1(O)c1ccc([N+](=O)[O-])cc1 (centres undefined),0%,-19%,-8%,-102*,.,.
CN1CCN(c2ncnc3ccc(-c4cccc(NS(C)(=O)=O)c4)cc23)CC1,-2%,0%,.,.,.,.
Cn1c(SCc2ccccc2)nnc1-c1cnccn1,5%,60%,12%,-61*,?,-2%
CCCc1ccc(OCC(=O)Nc2sc3c(c2C(=O)OCC)CCC(C(C)(C)C)C3)cc1 (centres undefined),.,0%,.,11,.,1%[46.1 µM]
Cc1nn(Cc2ccccc2)c2sc(C(=O)N3CCN(Cc4ccc5c(c4)OCO5)CC3)cc12,8%,32µM*,?,-12,?,?
COc1ccc(N2CCN(C(=O)Cc3coc4cc(C)ccc34)CC2)cc1,-7%,-9%,-9%,-6,1%[14.2 µM],-22%
Cc1ccccc1OCC(=O)Nc1ccc(C)c(S(=O)(=O)N2CCCCCC2)c1,.,-24%,?,-17,?,?
O=C(c1ccccc1C(=O)N1CCN(c2ccccc2F)CC1)N1CCN(c2ccccc2F)CC1,-3%,-24%,-16%,-10,-1%,-5%
CCCn1nc(NC(=O)CC(C)C)c2cc3cccc(C)c3nc21,-2%,13%,-6%,20,-1%[46.1 µM],3%
